High-throughput results as filed in PubChem BioAssay.
A selection: hits, their analogues and other compounds. The true share with any hit is near 32%.
PostGolgi ctrl: yeast control strain growth, post-Golgi counter-screen; hit rate 5% among 98,000; inhibition, % at 10 µM; efflux-deficient yeast background strain, growth absorbance A615, 16 h
CYP2C9 act: activators of human CYP2C9. P11712. recombinant CYP2C9, luciferin-H conversion, luminescence; active compounds read high; factor 1 = untreated enzyme, 0 = blocked. activation factor at 5 µM. hit rate 1.4% among 96,000. AID 1024;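 active = activation factor of 2 or more for CYP2C9 at a 5 µM dose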;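 note: 0 = sulfaphenazole-blocked wells and 1 = vehicle-only wells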
Target sequence (P11712 whole entry, looked up): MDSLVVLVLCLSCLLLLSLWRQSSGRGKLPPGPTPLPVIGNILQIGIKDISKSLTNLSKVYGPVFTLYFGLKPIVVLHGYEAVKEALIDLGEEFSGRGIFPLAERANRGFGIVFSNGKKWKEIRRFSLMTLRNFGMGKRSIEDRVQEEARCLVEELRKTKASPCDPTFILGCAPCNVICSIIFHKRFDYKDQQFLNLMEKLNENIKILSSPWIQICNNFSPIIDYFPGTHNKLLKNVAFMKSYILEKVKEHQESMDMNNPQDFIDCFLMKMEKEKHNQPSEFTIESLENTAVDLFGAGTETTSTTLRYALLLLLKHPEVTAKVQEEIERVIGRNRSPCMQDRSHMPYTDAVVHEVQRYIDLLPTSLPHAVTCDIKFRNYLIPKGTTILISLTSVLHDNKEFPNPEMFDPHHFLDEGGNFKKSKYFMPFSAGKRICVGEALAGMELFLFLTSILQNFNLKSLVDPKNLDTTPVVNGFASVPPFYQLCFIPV
CYP2C19 activ: cytochrome P450 2C19 (human) activation | recombinant CYP2C19, luciferin-H EGE luminescence; active compounds read high; 0 = fully inhibited enzyme, 1 = untreated enzyme | activation factor at 5 µM | 96,000 tested, under 10 active;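 active = activation factor of at least 2 at 5 µM in the primary screen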;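 note: 0 = wells with 2.5 mM tranylcypromine and 1 = vehicle-only wells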
CYP2C19 inhib: human CYP2C19 inhibition. CYP2C19 Supersomes, luciferin-H EGE luminescence, 30 min. inhibition, % at 5 µM. hit rate 21% among 96,000. AID 778;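 active = CYP2C19 inhibition above a set limit at 5 µM in the primary screen, cut at about 50% in these data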;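 note: plate controls were negative control wells for no effect and 2.5 mM tranylcypromine positive control for full effect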
CYP2C9 inhib: blocks human cytochrome P450 2C9. P11712. CYP2C9 Supersomes, luciferin-H conversion, luminescence. inhibition, % at 5 µM. hit rate 20% among 96,000;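 active = blocking of liver enzyme CYP2C9 beyond about 50% at 5 µM, limit read from the data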
PostGolgi yeast: growth inhibition of a yeast mutant, post-Golgi transport screen; hit rate 0.9% among 98,000; post-Golgi transport phenotypic cell assay; inhibition, % at 10 µM;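 note: yeast cells grown in 1536-well plates; yeast grown about 18 h at 30C before absorbance read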
* marks the source's active call; other numbers are inactive results; . = not tested or not shown. Cut-off read from the data, not from the text of the source, unless noted: active = inhibition above about 30%; inactive = the rest.

SMILES	PostGolgi ctrl	CYP2C9 act	CYP2C19 activ	CYP2C19 inhib	CYP2C9 inhib	PostGolgi yeast
O=C(N/N=C/c1ccc(OC(=O)c2ccccc2)cc1)c1ccc(CN2CCOCC2)cc1	11.4	0.4	0.9	14.6	58.9*	80.5*
O=C(c1ccc2c(c1)OCO2)N1CCN(c2ccc(F)cc2)CC1	4.7	0.5	0.2	83.8*	49.3	-2.9
O=C(CSc1nnnn1-c1ccccc1)N1CCc2ccccc2C1	6.9	0.8	0.4	64.8*	15.1	20.4
COC(=O)c1nnn(-c2nonc2N)c1CSc1ccc(Cl)cc1	-4.0	0.8	0.6	38.1	16.4	3.3
CCN(CC)CCCN1C(=O)C(O)=C(C(=O)c2sc(C)nc2C)C1c1ccco1 (stereo not given)	-1.1	0.9	1	-2.9	7.2	2.1
Cc1cccc(Cn2c(SCC(=O)Nc3ccccc3)nc3c2c(=O)[nH]c(=O)n3C)c1	13.5	0.5	0.3	69.6*	47.2	-0.6
CCOC(=O)c1c(NC(=O)CCC(=O)N2CCOCC2)sc2c1CC(C)(C)OC2	7.1	1.2	0.7	26.9	-19.2	-3.4
Cc1cc(C)c(C(N)=O)c(SCC(=O)c2ccc(Cl)cc2)n1	-9.9	0.7	0.6	37.3	33.5	-6.3
CCc1sc(NC(=O)COC)nc1-c1ccccc1	-1.3	0.4	0.2	75.1*	57.3*	-5.7
Cc1ccc(CS(=O)(=O)Cc2ccc(C(=O)NCC3CCCO3)o2)cc1 (stereo not given)	7.0	0.9	1	-2.3	10.4	1.7
CCOc1ccc(C(=O)COC(C)=O)cc1	3.5	1	0.9	13.1	3.9	5.1
Cc1ccc(S(=O)(=O)CCC(=O)OCC(=O)Nc2cc(C)on2)cc1	7.4	0.8	0.5	48.3	23.3	-1.6
CCOC(=O)CSc1nnnn1-c1cc(OC)ccc1OC	6.4	0.4	0.3	71.3*	64.9*	3.7
Nc1nnc(COc2cccc(C(F)(F)F)c2)s1	1.3	1	0.4	63.9*	0.2	-6.9
COc1ccc(S(=O)(=O)C(C#N)c2nc3ccccc3nc2N2CCCCC2)cc1 (stereo not given)	-2.6	0.4	0.4	56.9*	64.0*	-6.3
Cc1cc(Nc2ccccc2)c2c([N+](=O)[O-])c(C)cc(C)c2n1	10.7	0.2	0.2	78.1*	81.4*	-6.4
CCn1c(SCC(=O)NCCc2ccccc2)nnc1-c1cccs1	8.5	0.7	0.7	32.4	32.0	7.8
CC(C)OCCCNC(=O)CCN1C(=O)COc2ccccc21	-3.4	1.1	1	3.0	-8.7	-0.4
CCOC(=O)c1cc2c(C)n(-c3ccc(N(C)C)cc3)c(C)c2cc(C(=O)OCC)c1=O	0.8	0.7	0.5	50.4*	32.8	-3.9
COc1ccc(CCNC(=O)CSc2nnc(Cc3csc(N)n3)n2C)cc1OC	1.3	0.5	1.1	-12.9	51.0*	-8.7
Cn1c(SCC(=O)N2CCOCC2)nc(O)cc1=O	-1.6	0.9	1	0.3	5.3	-3.2
C/C(CCc1ccc2c(c1)OCO2)=N\N=C(/N)SC1CC(=O)N(c2ccc(Cl)cc2)C1=O (stereo not given)	27.1	0.5	0.8	24.5	54.7*	-9.9
COc1ccc(N2C(=O)CSC23CCCCC3)cc1	0.6	.	.	.	.	-6.1
CCOC(=O)c1ccccc1NC(=O)C1COc2ccccc2O1 (stereo not given)	22.8	0.7	0.1	86.7*	31.3	-0.2
O=C(CN(c1ccc(F)cc1)S(=O)(=O)c1ccc2c(c1)OCCO2)NCc1cccnc1	-6.4	0.2	0.1	93.9*	84.0*	20.9
COCC(C)n1c(C)cc(C(=O)COc2ccc(S(=O)(=O)N3CCOCC3)cc2Cl)c1C (stereo not given)	3.7	0.4	0.5	50.8*	57.5*	3.8
CCOC(=O)c1c(-c2ccc(C)o2)csc1NC(=O)CN(C)CC(=O)Nc1ccc(C)cc1	6.5	0	0.3	68.9*	95.8*	-7.6
COc1ccc(NC(=O)CN2CCC3(O)CCCCC3C2c2cc(OC)ccc2OC)cc1 (stereo not given)	18.3	0.2	0.3	71.0*	79.9*	1.8
Cn1c(-c2cc3c(C(F)(F)F)nn(C)c3s2)n[nH]c1=S	15.2	0.9	1	-0.5	11.0	14.8
COc1ccc(CCC(C)NC2C3CC4CC(C3)CC2C4)cc1 (stereo not given)	12.6	1	0.9	5.5	1.4	-5.0
